Records with an inconclusive call do not appear. A call without a number means that no potency is given here. Calls of active or inactive are those of the source. Calls follow the shape of the dose curve; as a rule, active = well fitted curve in the direction sought with a large enough effect; inconclusive = small, poorly fitted or top-dose-only effect, or another doubt; inactive = no such curve, though single readings can be large; an effect the other way counts as inactive or inconclusive.
Experiments:
[1] = qHTS of pediatric cancer cell lines to identify multiple opportunities for drug repurposing: Primary screen for control Hh wild type fibroblast cells (AID 1347106); also: nearly all actives have a fitted effect of over 55% in size; also: potency is read from the fitted curve at half-maximal effect
In short: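 Viability after 48 h compound treatment at 37C, 500-1,000 cells/well, read as ATP luminescence with CellTiter-Glo. Primary screens used 11-point (MIPE, 0.78 nM-46 µM) or 8-point (NPC, 0.59 nM-46 µM) final concentrations; follow-up screens used 11-point dilutions.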

[2] = qHTS of pediatric cancer cell lines to identify multiple opportunities for drug repurposing: Primary screen for OHS-50 cells (AID 1347103); also: nearly all actives have a fitted effect of over 40% in size; also: potency is read from the fitted curve at half-maximal effect
In short: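 Cells (500-1,000/well) rested 5 h, then received compounds for 48 h; metabolically active cells were measured by CellTiter-Glo luminescence. Final concentrations spanned up to 46 µM (MIPE, 11-point) or 0.59 nM-46 µM (NPC, 8-point) in primary screens, 11-point in follow-ups.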

[3] = qHTS of pediatric cancer cell lines to identify multiple opportunities for drug repurposing: Primary screen for RD cells (AID 1347104); also: nearly all actives have a fitted effect of over 55% in size; also: potency is read from the fitted curve at half-maximal effect
In short: (§1)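 Following a 5-hour attachment period, cells at 500-1,000/well received compounds and were cultured for 48 hours. CellTiter-Glo was added and luminescence read to estimate viable, metabolically active cells.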

[4] = qHTS of pediatric cancer cell lines to identify multiple opportunities for drug repurposing: Primary screen for MG 63 (6-TG R) cells (AID 1347105); also: nearly all actives have a fitted effect of over 50% in size; also: potency is read from the fitted curve at half-maximal effect
In short: as §1

[5] = qHTS of pediatric cancer cell lines to identify multiple opportunities for drug repurposing: Primary screen for Rh41 cells (AID 1347108); also: nearly all actives have a fitted effect of over 70% in size; also: potency is read from the fitted curve at half-maximal effect
In short: as §1

[6] = qHTS of pediatric cancer cell lines to identify multiple opportunities for drug repurposing: Confirmatory screen for NB1643 cells (AID 1347109); also: nearly all actives have a fitted effect of over 45% in size; also: potency is read from the fitted curve at half-maximal effect
In short: (§2)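 Cells (500-1,000/well) in growth media were settled 5 h at 37 degrees C, then given compounds for 48 h. Viability was read as CellTiter-Glo luminescence. Primary runs used MIPE at 11 points (0.78 nM-46 µM) and NPC at 8 points (0.59 nM-46 µM); follow-ups used 11 points.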

[7] = qHTS of pediatric cancer cell lines to identify multiple opportunities for drug repurposing: Confirmatory screen for A673 cells (AID 1347110);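 also: cells exposed to compound for 48 h before the viability read; nearly all actives have a fitted effect of over 65% in size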; also: potency is read from the fitted curve at half-maximal effect
In short: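 Viability was read as ATP luminescence (CellTiter-Glo) after 48 h of compound exposure at 37 C in A673 cells seeded at 500-1,000/well. Titrations reached 46 uM final, with 11 points in the confirmatory screen. Concentration-response curves were fitted directly.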

[8] = qHTS of pediatric cancer cell lines to identify multiple opportunities for drug repurposing: Primary screen for Rh30 cells (AID 1347107); also: series mostly up to about 46 µM; nearly all actives have a fitted effect of over 75% in size
In short: as §2

With COc1ccc(C(c2ccc(OC)cc2)C(Cl)(Cl)Cl)cc1 the Potency [1] was “inactive”.

With O=C1C=CC[C@@H]2[C@H]3CCCN4CCC[C@@H](CN12)[C@@H]34 the Potency [1] was “inactive”.

With Cc1ccccc1-n1c(Cn2cnc3c(N)ncnc32)nc2cccc(C)c2c1=O the Potency [2] was 0.0611 µM (active), the Potency [3] was 2.35 µM (active) and the Potency [4] was 148 nM (active). The Potency [5] was 0.59 µM (active), the Potency [6] was “inactive” and the Potency [7] was “inactive”.

For O=S(=O)(CC1CS1)c1ccc(Oc2ccccc2)cc1 (configuration not stated), the Potency [2] was 30.6 µM (active), the Potency [1] was “inactive” and the Potency [5] was 18.7 µM (active).

For C=CC(=O)NCNC(=O)C=C, the Potency [2] was “inactive”, the Potency [3] was “inactive” and the Potency [4] was “inactive”. The Potency [1] was “inactive”, the Potency [8] was “inactive” and the Potency [5] was “inactive”.

With CC(C)Oc1cccc(NC(=O)c2ccccc2C(F)(F)F)c1 the Potency [2] was 25.2 µM (active), the Potency [3] was “inactive” and the Potency [4] was “inactive”. The Potency [1] was “inactive”, the Potency [8] was “inactive” and the Potency [5] was “inactive”.

With C=C1C[C@H]2[C@H]3CCC(=O)[C@@]3(C)CC[C@@H]2[C@@]2(C)C=CC(=O)C=C12 the Potency [3] was “inactive”, the Potency [4] was “inactive” and the Potency [1] was “inactive”. The Potency [8] was “inactive”.

With CCNC(=O)CC1N=C(c2ccc(Cl)cc2)c2cc(OC)ccc2-n2c(C)nnc21 (configuration not stated) the Potency [2] was 21.7 µM (active), the Potency [3] was 5.9 µM (active) and the Potency [1] was “inactive”.

With Nc1c(Cl)c(Cl)c(Cl)c(Cl)c1Cl the Potency [2] was “inactive”, the Potency [3] was “inactive” and the Potency [4] was “inactive”. For the same molecule, the Potency [8] was “inactive” and the Potency [5] was “inactive”.

For C#C[C@]1(O)C=C[C@@H]2[C@@H]3CCC4=CC(=O)CC[C@@H]4[C@H]3CC[C@@]21CC, the Potency [3] was “inactive”, the Potency [4] was “inactive” and the Potency [1] was “inactive”. The Potency [8] was “inactive” and the Potency [5] was “inactive”.

With CCOC(=O)Nc1ccc(NCc2ccc(F)cc2)cc1N the Potency [2] was “inactive”, the Potency [3] was 26.4 µM (active) and the Potency [4] was “inactive”. For the same molecule, the Potency [1] was “inactive” and the Potency [8] was “inactive”.

In the case of O=c1[nH]c2ccc(Cl)cc2c(N[C@@H]2CN3CCC2CC3)c1-c1nc2ccccc2[nH]1, the Potency [3] is reported as 5.9 µM (active), the Potency [4] is reported as 235 nM (active) and the Potency [1] is reported as 16.6 µM (active). The Potency [8] was “inactive”, the Potency [5] was 14.8 µM (active) and the Potency [6] was 1.31 µM (active). For the same molecule, the Potency [7] was 261 nM (active).

In the case of Cc1c(C(=O)Nc2cccc(C(F)(F)F)c2)cc(-c2ccccc2)n1CCCN1CCOCC1, the Potency [2] is reported as 24.3 µM (active), the Potency [3] is reported as 18.7 µM (active) and the Potency [1] is reported as “inactive”. The Potency [6] was 42.7 µM (active).

With C[C@@H]1CC[C@H]2[C@@H](C)C(=O)O[C@@H]3O[C@@]4(C)CC[C@H]1[C@]32OO4 the Potency [1] was “inactive”.

With Nc1ccc(N=Nc2ccccc2)cc1 the Potency [1] was “inactive” and the Potency [5] was “inactive”.

With C[C@](O)(COc1ccc(C#N)cc1)C(=O)Nc1ccc(C#N)c(C(F)(F)F)c1 the Potency [4] was “inactive”, the Potency [1] was “inactive” and the Potency [8] was “inactive”. For the same molecule, the Potency [5] was “inactive”.

With COc1ccc2c(c1)CN(C)CC2c1ccc(Cl)c(Cl)c1 (configuration not stated) the Potency [4] was “inactive”, the Potency [1] was “inactive” and the Potency [8] was “inactive”. The Potency [5] was “inactive”.

In the case of CCO/N=C(\CC)C1=C(O)CC(c2c(C)cc(C)cc2C)CC1=O (configuration not stated), the Potency [3] is reported as “inactive”, the Potency [4] is reported as “inactive” and the Potency [1] is reported as “inactive”. For the same molecule, the Potency [8] was “inactive” and the Potency [5] was “inactive”.

For CC[C@H]1C=CC=CC[C@@H](C)[C@H](O)[C@@](C)(O)C(=O)[C@@H](C)[C@H](O)[C@@H](C)C(=O)[C@@H](C)[C@H](O)[C@@H](C)C=CC(=O)O[C@@H]2[C@@H](C)[C@H](CC1)O[C@]1(CC[C@H](C)[C@H](C[C@@H](C)O)O1)[C@H]2C, the Potency [2] was 0.0049 µM (active), the Potency [3] was 23.5 µM (active) and the Potency [1] was “inactive”. The Potency [8] was “inactive”.

In the case of Nc1ccc(Cl)cc1, the Potency [2] is reported as “inactive”, the Potency [3] is reported as “inactive” and the Potency [4] is reported as “inactive”. For the same molecule, the Potency [1] was “inactive”, the Potency [8] was “inactive” and the Potency [5] was “inactive”.

For CN1CCN(c2ccc([N+](=O)[O-])c3no[n+]([O-])c23)CC1, the Potency [2] was 34.3 µM (active), the Potency [1] was “inactive” and the Potency [8] was “inactive”.

With c1cc2c(cc1[C@H]1OC[C@H]3[C@H]1CO[C@H]3c1ccc3c(c1)OCO3)OCO2 the Potency [3] was “inactive”, the Potency [4] was “inactive” and the Potency [1] was “inactive”. The Potency [8] was “inactive” and the Potency [5] was “inactive”.

For O=C(N[C@@H](COc1ccc2[nH]c(=O)[nH]c2c1)c1ccccc1)c1cccn(Cc2ccc(F)c(F)c2)c1=O, the Potency [1] was “inactive” and the Potency [8] was “inactive”.

In the case of ClC1=C(Cl)[C@]2(Cl)[C@@H]3[C@@H]4C[C@@H]([C@H]5O[C@@H]45)[C@@H]3[C@@]1(Cl)C2(Cl)Cl, the Potency [2] is reported as 28.2 µM (active), the Potency [1] is reported as “inactive” and the Potency [8] is reported as “inactive”.

For C[C@@H]1O[C@@H](O[C@@H]2C=C3CC[C@@H]4[C@@H](CC[C@]5(C)[C@H](c6ccc(=O)oc6)CC[C@@]45O)[C@@]3(C)CC2)[C@H](O)[C@H](O)[C@H]1O, the Potency [2] was 0.0172 µM (active), the Potency [3] was 0.0074 µM (active) and the Potency [4] was 4.7 nM (active). The Potency [5] was 0.0235 µM (active), the Potency [6] was 0.0827 µM (active) and the Potency [7] was 52.2 nM (active).

For O=c1[nH]c2ccccc2n1C1CCN(Cc2ccc(-c3[nH]c4cc5ncnc5cc4nc3-c3ccccc3)cc2)CC1, the Potency [1] was “inactive”.

In the case of C=C[C@@H]1CN2CCC1C[C@@H]2[C@@H](O)c1ccnc2ccccc12 (some centres not stated), the Potency [2] is reported as 30.6 µM (active), the Potency [3] is reported as 29.6 µM (active) and the Potency [4] is reported as “inactive”. The Potency [1] was “inactive”.

In the case of CC1(N2CCC(n3c([C@@H]4CCCNC4)nc4ccccc43)CC2)CCCCCCC1, the Potency [2] is reported as 24.3 µM (active), the Potency [3] is reported as 13.2 µM (active) and the Potency [4] is reported as “inactive”. For the same molecule, the Potency [8] was “inactive” and the Potency [5] was “inactive”.

For c1ccc(CCCN2CCN(CCOC(c3ccccc3)c3ccccc3)CC2)cc1, the Potency [3] was 29.6 µM (active) and the Potency [1] was “inactive”.

In the case of CCNC(=O)C[C@@H]1N=C(c2ccc(Cl)cc2)c2cc(OC)ccc2-n2c(C)nnc21, the Potency [3] is reported as 1.18 µM (active), the Potency [4] is reported as 469 nM (active) and the Potency [1] is reported as “inactive”. For the same molecule, the Potency [5] was 5.9 µM (active).

From PubChem BioAssay (NCATS)
